Screening data from PubChem BioAssay.
SKKanGAS inh = SKKanGAS growth inhibition. S. pyogenes SKKanGAS, kanamycin growth, BacTiter-Glo, 6 h. inhibition, % at 7.5 µM. 300,000 compounds, 1.3% hits. AID 1662;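 active means mean replicate score, as percent of positive control median, at least 50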;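 further: strain carries kanamycin resistance gene driven by streptokinase promoter and grows in 40 µg/ml kanamycin; loss of luminescence reflects streptokinase promoter inhibition or plain growth inhibition; 0% = median of DMSO wells and 100% = positive control at its reference dose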
Beta cell apopt = blocks beta cell apoptosis; INS-1E cytokine-induced death, ATP luminescence, 48 h; percent of positive-control rescue, neutral wells zero; protection from apoptosis, % (no concentration beside the values); 300,000 compounds, 0.8% hits;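 active means Every replicate reaches about 75%, or at least half do and their mean reaches it too, limit read from the data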;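 further: 0% = cytokine-treated negative control wells and 100% = positive control rescue; higher means more ATP so stronger rescue from cytokine killing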
Mdm2 MdmX PPI = human Mdm2/MdmX binding inhibition | O15151+Q00987 | SaOS-2 split-luciferase Mdm2/MdmX complementation, luminescence | inhibition, % at 8 µM | 330,000 compounds, 3% hits | AID 485346;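 active means inhibition of at least 50% at 8 µM in the primary screen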
Target sequence (O15151 whole entry, looked up): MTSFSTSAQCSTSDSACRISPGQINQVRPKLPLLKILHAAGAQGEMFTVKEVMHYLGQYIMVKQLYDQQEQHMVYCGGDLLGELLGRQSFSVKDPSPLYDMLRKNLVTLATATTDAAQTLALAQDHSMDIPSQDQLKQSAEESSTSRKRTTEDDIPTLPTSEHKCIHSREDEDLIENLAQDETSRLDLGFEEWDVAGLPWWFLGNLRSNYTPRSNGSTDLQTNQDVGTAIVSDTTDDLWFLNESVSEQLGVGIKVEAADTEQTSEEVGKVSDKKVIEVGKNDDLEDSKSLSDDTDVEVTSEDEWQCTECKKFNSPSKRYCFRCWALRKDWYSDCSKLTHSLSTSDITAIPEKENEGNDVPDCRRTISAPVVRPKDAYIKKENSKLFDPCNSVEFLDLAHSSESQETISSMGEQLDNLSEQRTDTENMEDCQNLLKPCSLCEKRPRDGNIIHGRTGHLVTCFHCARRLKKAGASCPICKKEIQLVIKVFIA
Target sequence (Q00987 whole entry, looked up): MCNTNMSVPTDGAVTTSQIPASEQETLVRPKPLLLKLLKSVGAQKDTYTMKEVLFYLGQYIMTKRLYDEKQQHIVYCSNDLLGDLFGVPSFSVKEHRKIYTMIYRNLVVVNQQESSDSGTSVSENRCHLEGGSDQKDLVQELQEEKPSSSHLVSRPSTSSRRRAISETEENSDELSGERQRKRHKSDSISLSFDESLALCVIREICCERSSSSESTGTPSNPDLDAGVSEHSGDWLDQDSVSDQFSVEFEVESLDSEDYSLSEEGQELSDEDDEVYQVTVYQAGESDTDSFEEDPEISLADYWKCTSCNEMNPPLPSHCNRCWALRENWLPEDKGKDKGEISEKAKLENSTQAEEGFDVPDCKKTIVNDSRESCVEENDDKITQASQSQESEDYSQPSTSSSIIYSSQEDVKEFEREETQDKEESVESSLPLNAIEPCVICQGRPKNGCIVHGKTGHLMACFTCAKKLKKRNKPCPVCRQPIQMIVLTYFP
NR3A LBD binder = modulators (binders) of human NR3A ligand-binding domain; NR3A LBD differential scanning fluorimetry, Tm shift; 0% = protein alone, 100% = glycine-bound protein; Tm shift relative to glycine control, % at 25 µM; 340,000 compounds, 2.5% hits; AID 1259313;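 active means melting temperature shift of at least 10% of the positive control shift, at one fixed dose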
CSC inhib = blocks cancer stem cells | cancer stem cell-like cells viability, luminescence | inhibition, % at 7.5 µM | 300,000 compounds, 1.1% hits; in the data active means inhibition above about 75%; tested in HMLE shEcad cells
MPTP inh = inhibitors of mitochondrial permeability transition pore; isolated mouse mitochondria, Ca2+ swelling absorbance, 30 min; inhibition, % at 10 µM; 360,000 compounds, 1.4% hits;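 active means inhibition of 50% or more, scaled per plate between neutral and stimulator controls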;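 further: 0% = DMSO wells given calcium and 100% = 1 mM EGTA wells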
Numbers without * were called inactive; nt = no result shown; + = active, no number; ! = not confirmed by another sample. A selection: hits, their analogues and other compounds. The true share with any hit is near 6.9%.

SMILES	SKKanGAS inh	Beta cell apopt	Mdm2 MdmX PPI	NR3A LBD binder	CSC inhib	MPTP inh
C=CCNC(=O)COC(=O)C1CCN(S(=O)(=O)c2ccc3c(c2)OCCO3)CC1	-14.8	-7.4	3.3	-1.0	15.7	2.8
CC(=O)Nc1sc(N/N=C\c2cccc(Cl)c2)nc1-c1cccs1	13.4	-1.5	20.6	13.8*	5.2	-6.1
CCOC(=O)c1[nH]c2ccc(F)cc2c1NC(=O)c1ccccc1C(=O)O	84.4*	4.5	5.7	1.6	-14.3	0.4
CCCCC1Cc2[nH]c(=S)[nH]c(=O)c2C(C(C)C)O1 (configuration not stated)	nt	nt	nt	nt	nt	-0.9
O=C(Nc1ccc(S(=O)(=O)N2CCOCC2)cc1)c1cc(-c2ccccc2O)n[nH]1	7.7	-4.1	1.2	27.3*	1.8	46.4
CCOc1ccc(NC(=O)CCCN2C(=S)NC(C)(C)CC2C)cc1 (configuration not stated)	-1.1	-0.1	-13.2	11.9*	-7.2	-0.9
Cc1cc(C)n(-c2ccc(C(=O)OCC(=O)NCc3ccco3)cc2)n1	8.3	-3.4	5.9	21.5*	-7.7	-1.4
CCCC[C@H](CC(=O)c1ccccc1)[C@@H](OC(C)=O)C(=O)Oc1c(C(C)C)cccc1C(C)C	nt	5.7	9.9	-0.5	18.6	-0.2
Cc1cc(C)cc(NC(=O)CCNS(=O)(=O)c2cc(Br)cnc2N)c1	2.3	-3.1	17.1	12.5*	-5.9	2.5
O=C1CC[C@@H](CN(Cc2ccccn2)Cc2nc(-c3ccc(C(F)(F)F)cc3)no2)N1	-2.5	-2.4	11.2	1.9	-5.0	2.2
CCOC(=O)c1oc2ccccc2c1COC(=O)CNC(=O)c1ccco1	-2.4	-5.4	-22.2	0.2	-6.9	-2.4
O=S(=O)(c1ccc(Br)cc1)N1CCN(c2cc(-c3ccccc3)nc3ncnn23)CC1	26.9	11.4	20.9	1.3	-22.3	1.3
CCC12C(=O)C(CC)(C(c3ccccc3)=C1c1ccccc1)[C@@H]1C(=O)N(c3ccc(C)cc3)C(=O)C12 (some centres not stated)	-14.7	12.5	9.5	-11.2	22.0	2.5
Cc1nnc(SCC(=O)N2CCN(c3ccccc3)CC2)n(N)c1=O	-7.4	-8.3	-6.1	-2.0	4.1	0.2
Cc1cccc(NC(=O)NCCc2ccc(Cl)cc2)c1	0.8	-10.8	-4.6	7.0	-8.0	5.9
FC(F)(F)c1cc(-c2ccc(Cl)cc2)nc(NCc2cccnc2)n1	-1.7	5.9	15.7	-16.8	77.0*	0.2
Cc1ccc2nc(-c3ccc(NC(=S)NCCC(C)C)cc3)sc2c1	-3.0	0.4	-144.0	23.7*	1.8	3.6
O=C(Cc1cccs1)Nc1ccc(C(=O)O)cc1	-5.6	-0.2	1.6	0.2	-4.1	-1.3
O=C(Oc1cccc2cccnc12)c1cccc([N+](=O)[O-])c1	22.1	1.0	-1.7	-0.6	-13.9	-0.3
COc1ccccc1NC(=O)C(=O)NNC(=O)COc1ccc2ccccc2c1	67.1*	2.8	27.2	nt	nt	1.7
O=C(COc1ncnc2c1cnn2-c1ccccc1)Nc1ccc(S(=O)(=O)N2CCCCC2)cc1	17.0	-3.0	7.8	18.0*	-8.8	5.1
O=c1c(O)c(-c2ccc(O)c(O)c2)oc2cc(O)cc(O)c12	-0.9	nt	-14.3	22.0*	37.0	4.8
Cc1ccc([C@@H]2[C@@H]3C(=O)N(c4ccccc4)C(=O)[C@@H]3[C@]3(Cc4ccccc4)C(=O)N(CC4CC4)CC(=O)N23)o1	4.3	-1.3	16.8	18.0*	1.2	0.7
C=CCN(C(=O)Cn1c(C(=O)OC)cc2oc(C)cc21)c1ccccc1	-6.6	1.2	-33.1	-1.3	10.9	-0.5
CCCCCCCCOC(=O)C1=C(C)Nc2nnnn2C1c1cccs1 (configuration not stated)	107.5*	2.2	41.1	-7.3	102.0*	20.1
SMILES	SKKanGAS inh	Beta cell apopt	Mdm2 MdmX PPI	NR3A LBD binder	CSC inhib	MPTP inh
Cc1nn(-c2cccc(Cl)c2)c2nc(-c3ccncc3)cc(C(=O)N3CCOCC3)c12	-5.8	4.8	13.0	4.0	-2.8	1.9
CC[C@]12c3[nH]c4cc(-c5ccco5)ccc4c3CCN1C(=O)[C@@H](CC(=O)NCC13CC4CC(CC(C4)C1)C3)C[C@@H]2C(=O)N1CCN(C(=O)c2ccco2)CC1	nt	nt	45.3	1.7	nt	0.9
CC(C)=CC(=O)Nc1ccc(OCc2ccccc2)cc1	-13.6	-2.1	-19.6	28.4*	61.6	2.3
O=C(Nc1nc(-c2ccc(-c3ccccc3)cc2)cs1)C1CCCO1 (configuration not stated)	63.9*	4.6	12.2	-2.8	8.8	-2.3
CN(C(=O)COC(=O)/C=C/c1cccc([N+](=O)[O-])c1)C1CCS(=O)(=O)C1 (configuration not stated)	4.0	-4.0	40.0	-0.2	91.5*	-1.0
O=C(C[n+]1cc(-c2ccc(Cl)cc2)n2c1CCCCC2)c1ccccc1	1.1	4.4	-9.7	2.2	4.0	3.3
CCN(CC)S(=O)(=O)c1cc(C(=O)OCC(=O)Nc2cccc(Br)c2)ccc1F	1.3	-3.8	-14.0	18.4*	-7.0	35.9
CN1CCN(S(=O)(=O)c2ccc(NC(=O)C(C)(C)C)cc2)CC1	8.1	-2.5	-2.8	11.2*	-15.7	-1.9
CCOc1ccc(-c2[nH]ncc2Oc2cccc(OC)c2)c(O)c1	26.5	-1.1	36.1	6.2	30.3	4.5
COc1ccc(-c2csc3nc(C(C)(C)C)oc(=O)c23)cc1OC	-19.2	-0.5	12.8	-0.3	-10.0	0.7
COc1ccc(/C=N/NC(=O)c2cc(-c3ccc4c(c3)OCO4)n[nH]2)cc1OC	7.4	32.1	12.0	25.3*	26.6	-2.9
COC(=O)CSc1nc(N)c2c3c(sc2n1)C(c1ccccc1)SC(c1ccccc1)C3 (configuration not stated)	41.1	69.4	35.5	-16.2	+	-3.4
Cc1ccc(N(CC(=O)Nc2cc(Cl)ccc2Oc2ccccc2)S(C)(=O)=O)c(C)c1	12.7	-1.4	12.5	-8.3	41.0	2.3
CCc1ccc(Nc2nnc(SCC(=O)Nc3sccc3C(N)=O)s2)cc1	-0.9	-0.6	19.1	10.2*	10.2	1.2
Cc1ccc2nc(-c3ccc(SCC(=O)Nc4ccc5c(c4)OCCO5)nc3)[nH]c2c1	18.7	12.1	-34.1	25.8*	-10.0	-2.6
C[C@@H]1CCC(=O)N(CC[C@H](Sc2ccc(Br)cc2)c2ccccc2)CC1	nt	10.9	21.3	1.8	96.7*	-1.9
COc1cccc(Nc2c3c(nc4c(-c5ccccc5)c(C)nn24)CCC3)c1	77.8*	39.8	27.1	-3.8	8.0	0.8
COc1cccc(NCc2cc(=O)oc3cc(-c4ccccc4)c(O)cc23)c1	109.6*	3.2	23.9	28.1*	1.2	45.3
COc1ccc(F)cc1S(=O)(=O)N1CCc2ccccc2C1	nt	nt	nt	nt	nt	-3.1
CN(C)S(=O)(=O)c1cccc(COC(=O)CCNC(=O)c2ccc([N+](=O)[O-])cc2)c1	nt	nt	15.8	-2.6	nt	2.5
CCOc1ccc(N(CC(=O)NCCc2ccccc2)C(=O)CCC(=O)Nc2nccs2)cc1	-5.2	-3.3	2.1	-3.0	-7.7	-3.4
COCCn1nnnc1C(C(C)C)N1CCSCC1 (configuration not stated)	-8.1	-4.0	-30.0	-0.6	7.2	0.7
Cc1nnsc1NC(=O)OCc1ccc(Cl)cc1Cl	-0.6	7.5	15.8	-2.3	1.9	8.1
COc1ccc(NC(=O)c2ccc(C)cc2Cl)c([N+](=O)[O-])c1	2.5	7.6	-46.9	11.3*	2.4	-2.0
NC(=O)c1ccc(NC(=O)COC(=O)CC23CC4CC(CC(Br)(C4)C2)C3)cc1	nt	-0.4	7.4	-7.3	-9.5	-0.8
